{"source": "the supplement of paper PMC13380429", "data": [{"tested_on": "Vero E6 infected with SARS-CoV-2", "test": "morphology score (similarity to uninfected cells); higher = more like uninfected cells", "conditions": "24 h", "values": [{"smiles": "CC(C)n1nccc1-c1ncccc1COc1cccc(O)c1C=O", "note": "[voxelotor] (10 µM)", "morphology score": 0.188}, {"smiles": "O=C(Oc1ccccc1)c1ccccc1O", "note": "[phenyl-salicylate] (10 µM)", "morphology score": -0.0306}, {"smiles": "C[C@H]1O[C@H](O[C@H]2[C@H](O)[C@@H](O)[C@@H](O[C@H]3[C@H](O)[C@@H](O)C(O)O[C@@H]3CO)O[C@@H]2CO)[C@H](O)[C@@H](O)[C@@H]1N[C@H]1C=C(CO)[C@@H](O)[C@H](O)[C@H]1O", "note": "(stereo not given in full) [acarbose] (10 µM)", "morphology score": 0.085}, {"smiles": "C[C@H](CCC(=O)O)[C@H]1CC[C@H]2[C@@H]3CC[C@@H]4C[C@H](O)CC[C@]4(C)[C@H]3CC[C@]12C", "note": "[lithocholic-acid] (10 µM)", "morphology score": 0.0318}, {"smiles": "C1CCC(/N=C(\\NC23CC4CC(CC(C4)C2)C3)N2CCOCC2)CC1", "note": "(10 µM)", "morphology score": -0.0395}, {"smiles": "Cc1ccc(OC[C@@H](O)[C@H](C)NC(C)C)c2c1CCC2", "note": "(racemic) (10 µM)", "morphology score": -0.0205}, {"smiles": "CCNC(=O)[C@H]1O[C@@H](n2cnc3c(N)nc(NCCc4ccc(CCC(=O)O)cc4)nc32)[C@H](O)[C@@H]1O", "note": "(10 µM)", "morphology score": -0.0155}, {"smiles": "CC=C1C(=O)C[C@H]2[C@@H]3CCC4=CC(=O)CC[C@]4(C)[C@H]3CC[C@]12C", "note": "(10 µM)", "morphology score": 0.0492}, {"smiles": "CC[C@@]1(O)C(=O)OCc2c1cc1n(c2=O)Cc2cc3cc(O)ccc3nc2-1", "note": "[10-hydroxycamptothecin] (10 µM)", "morphology score": -0.13}, {"smiles": "CN1C(=O)OC(C)(C)C1=O", "note": "[trimethadione] (10 µM)", "morphology score": 0.1}]}]}
